Cruzain inh noDet – blocks cruzain activity in detergent-free assay; P25779; purified cruzain, Z-FR-AMC fluorescence, no detergent; Potency, µM, without a hit: max response, negative = inhibition, most hits filed as inhibitors; hit rate 2.3% among 200,000;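 further: plate controls were enzyme without inhibitor for no effect and buffer without enzyme for full effect; nearly all actives have a fitted effect of over 40% in size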
Target sequence (P25779 123-467 limits assumed): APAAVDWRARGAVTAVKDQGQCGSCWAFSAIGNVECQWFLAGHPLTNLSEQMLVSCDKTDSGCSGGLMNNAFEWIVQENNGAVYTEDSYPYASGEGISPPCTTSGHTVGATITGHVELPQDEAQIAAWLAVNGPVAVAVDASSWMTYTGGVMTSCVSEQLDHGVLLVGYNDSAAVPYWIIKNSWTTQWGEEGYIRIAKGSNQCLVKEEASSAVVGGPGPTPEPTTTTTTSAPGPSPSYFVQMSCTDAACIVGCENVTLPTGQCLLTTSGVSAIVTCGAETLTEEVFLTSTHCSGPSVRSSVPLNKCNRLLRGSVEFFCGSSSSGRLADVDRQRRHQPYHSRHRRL
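Detergent-free condition (0.00005% Triton X-100) in acetate buffer pH 5.5 with DTT. 1.5 nM enzyme and compound were pre-mixed 15 min, then 2 uM Z-FR-AMC substrate added; reaction progress from fluorescence change between first and third reads (60 s).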
Cruzain Triton – inhibitors of Trypanosoma cruzi cruzain with detergent | purified cruzain, Z-FR-AMC fluorescence, 0.01% Triton | Potency, µM, inactives show max response, negative = inhibition, hits mostly inhibitors | P25779 | hit rate 0.43% among 200,000;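 further: plate controls were neutral wells for no effect and buffer without enzyme for full effect; nearly all actives have a fitted effect of over 40% in size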
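Compounds were screened in titration against cruzain (1.5 nM) with 0.01% Triton X-100 to counter colloidal aggregation. Activity was the AMC fluorescence increase over 60 s after adding 2 uM Z-FR-AMC at pH 5.5.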
The depositor's hits bear a star; ? = inconclusive. In the library only some 2.5% were active in any assay of this set; here they are far more common. The call rests on the fitted dose curve; in most records, active means well fitted curve in the direction sought with a large enough effect; inconclusive means small, poorly fitted or top-dose-only effect, or another doubt; inactive means no such curve, though single readings can be large; an effect the other way counts as inactive or inconclusive. Potency means the concentration at half of the fitted maximal effect.

SMILES	Cruzain inh noDet	Cruzain Triton
Cc1ccc(CNC(=O)Cc2nc3nc(C)cc(C)n3n2)cc1	-5%	1%
COc1ccccc1Cn1c(=O)c2ccccc2n2c(SCc3csc(C)n3)nnc12	3%	-3%
C=Cc1ccc(COc2ccc3oc(-c4ccccc4)c(C(=O)OCC)c3c2)cc1	32µM*	-6%
Nc1nonc1-c1nc2ccccc2n1Cc1c(Cl)cccc1Cl	25µM*	-4%
COC(=O)C12C/C=C\Cc3ccccc3[C@@H]1CNC2=O (stereo partly specified)	-5%	4%
CC(=O)c1cccc(Nc2ncnc3c2cnn3-c2cccc(Cl)c2)c1	-3%	1%
Cc1cccc(NC(=O)Nc2cccs2)c1C	-10%	-8%
CN(C)c1ccc(-c2noc(-c3ccccc3O)n2)cc1	25µM*	22µM*
COc1ccc(-c2nc(=S)c3c([nH]2)Oc2ccc(C)cc2C3)cc1O	10µM*	0%
CC(=O)OC1CC2C(C)(C)C(=O)C3OC3[C@]2(C)C2CC[C@@]3(C)C(c4ccoc4)OC(=O)C4OC43[C@]12C (stereo partly specified)	19%	-1%
COc1ccccc1NS(=O)(=O)c1cccc(C(=O)N/N=C/c2cn(-c3ccccc3)nc2-c2ccccc2)c1	13µM*	-5%
Cc1cc(C2=NNC(=NC3CC3)SC2)c(C)n1-c1ccccc1F	?	-7%
COc1ccc(OC)c(NC(=O)CC2SC(=Nc3ccc(F)cc3)N(CCC3=CCCCC3)C2=O)c1 (stereo unspecified)	20µM*	-7%
CC(=O)O[C@H]1C(=O)[C@@]2(C)C([C@H](OC(=O)c3ccccc3)[C@]3(O)C[C@H](OC(=O)[C@H](O)[C@@H](NC(=O)c4ccccc4)c4ccccc4)C(C)=C1C3(C)C)[C@]1(OC(C)=O)CO[C@@H]1C[C@@H]2OC(=O)[C@H](C)NC(=O)c1ccc(-c2c3ccc(=O)cc-3oc3cc(O)ccc23)c(C(=O)O)c1 (stereo partly specified)	22%	-3%
Cc1ccc(C(=O)n2nc(C)c(S(=O)(=O)N3CCOCC3)c2C)cc1C	7%	-1%
CCn1c2ccccc2c2cc(/C=N/n3c(C)nnc3C)ccc21	?	-16%
Cc1cc(/C=C2/NC(=O)N(Cc3ccccc3F)C2=O)c(C)n1-c1ccccn1	?	-6%
O=C(COc1cc(=O)n2c(n1)SCCC2)c1ccccc1	-1%	5%
Cc1ccc(NC(=O)c2ccc(OC(=O)c3ccco3)cc2)cc1	-11%	-2%
COc1cccc(-c2cc(C(=O)Nc3cc(C)on3)no2)c1	-5%	0%
COC(=O)C1(C(=O)OC)CC2=CCC3C(=O)N(c4ccccc4)C(=O)C3C2Cc2ccccc2[C@@H]1C[N+](=O)[O-] (stereo partly specified)	13%	-1%
Cc1ccc(CN2CCCn3nc(C(=O)NCc4cc(C)ccc4C)cc3C2=O)cc1	-3%	-4%
Cc1cc(C)c(S(=O)(=O)N2CCN(c3ccc([N+](=O)[O-])c(NCc4ccco4)c3)CC2)c(C)c1	6.3µM*	0%
CCCN(C(=O)Cn1ncc2c1-c1ccccc1OC2)c1cccc(C)c1	11%	-6%
CCOC(=O)N1CCN(C2CC(=O)N(c3ccc(C)cc3)C2=O)CC1 (stereo unspecified)	4%	7%
SMILES	Cruzain inh noDet	Cruzain Triton
Cc1[nH]c2ccccc2c1/C=N/Nc1ccc([N+](=O)[O-])cc1	25µM*	-1%
Cc1cc(NC(=O)CSc2nc3c(sc4ccccc43)c(=O)n2CCc2ccccc2)n[nH]1	7.9µM*	8%
COc1cccc(C(=O)Nc2ccc(-c3nc4ccccc4s3)cc2Cl)c1	?	-3%
O=S(=O)(c1ccccc1)N1CCC2(CCCN(c3ncccn3)C2)CC1	-2%	-3%
CCCC(C)C(=O)Nc1nc(C)c(-c2csc(Nc3ccc(Cl)cc3)n2)s1 (stereo unspecified)	10µM*	2%
O=C(NC(=S)Nc1nc2c(ccc3ccccc32)s1)c1cccs1	20µM*	-1%
COc1ccccc1NC(=O)c1sc2nc(N3CCOCC3)c3c(c2c1N)CC(C)(C)OC3	10%	0%
Nc1c(C(=O)Nc2ccc(F)c(F)c2)sc2nc(-c3ccncc3)ccc12	-3%	-3%
O=C(NNc1nc(-c2ccccc2)c2cc(Br)ccc2n1)c1ccc(S(=O)(=O)N2CCCCC2)cc1	25µM*	-5%
O=C(CC1S/C(=N/N=C/c2c[nH]c3ccccc23)NC1=O)Nc1ccccc1 (stereo unspecified)	?	-6%
O=C(c1ccc2c(c1)N(Cc1cccc(Cl)c1)C(=O)c1ccccc1S2(=O)=O)N1CCC(Cc2ccccc2)CC1	-21%	1%
O=c1ccc2cc(S(=O)(=O)NCc3ccc(Cl)cc3)ccc2[nH]1	-17%	-9%
C=CC(=O)OCCCC	-3%	6%
COc1ccc(C(=O)Nc2cc(Cl)ccc2Cl)c(OC)n1	-17%	1%
COc1ccc(OC)c(C2C=C(C34CC5CC(CC(C5)C3)C4)NC(=S)N2)c1 (stereo unspecified)	25µM*	-2%
CC(=O)c1cccc(NC(=O)c2cc(-c3ccc4c(c3)OCCO4)on2)c1	-2%	0%
Cc1[nH]nc(-c2ccc(OCc3cnn(-c4ccccc4)c3)cc2O)c1Oc1ccccc1F	20µM*	2%
